Results as given in the antibiotic and cytotoxicity screens of Wong et al. (2023).
The campaign covered roughly 39,000 compounds. About 1,500 (3.8%) were called active. For the sample, actives were picked, then their nearest neighbours and some compounds at random.

Tested on: HSkMC (human skeletal muscle cells)
Assay: cytotoxicity call (relative viability < 0.9)
Settings: 10 µM

SMILES	cytotoxicity call
C[C@H](CO)N1C[C@H](C)[C@@H](CN(C)C(=O)Nc2ccccc2)OCCCC[C@H](C)Oc2ccc(NC(=O)Nc3ccc(F)cc3)cc2C1=O	inactive
C[C@H]1CN([C@@H](C)CO)C(=O)c2c(c3ccccc3n2C)-c2ccccc2CO[C@@H]1CN(C)Cc1cccc(C(F)(F)F)c1	active
CCCC[P+](CCCC)(CCCC)Cc1ccc(NC(=O)[C@H](Cc2ccc3ccccc3c2)N/C(=N/C2CCCCC2)NC2CCCCC2)cc1	inactive
C[C@H](CO)N1C[C@H](C)[C@@H](CN(C)C(=O)Nc2ccccc2)OCCCC[C@H](C)Oc2ccc(NC(=O)Cc3ccccc3)cc2C1=O	inactive
CCCNC(=O)N[C@H]1CC[C@@H](CC(=O)N2CCN(C)CC2)O[C@@H]1CO	inactive
Cc1ccc(S(=O)(=O)N(C)C[C@H]2Oc3ccc(NC(=O)Nc4ccc(C(F)(F)F)cc4)cc3CC(=O)N([C@H](C)CO)C[C@@H]2C)cc1	active
CCOC(=O)[C@H]1C/C=C/C[C@H](C(=O)OCC)C(=O)O[C@H]2[C@@H](OC)O[C@H](CO)[C@@H](OC(=O)Nc3ccc(Br)cc3)[C@@H]2OC1=O	active
C[C@H](CO)N1C[C@H](C)[C@@H](CN(C)C(=O)Nc2cccc3ccccc23)Oc2c(NC(=O)Nc3ccc(C(F)(F)F)cc3)cccc2C1=O	inactive
C[C@@H]1CN([C@@H](C)CO)C(=O)Cc2cc(NC(=O)Nc3ccc(C(F)(F)F)cc3)ccc2O[C@H]1CN(C)Cc1ccncc1	inactive
COc1ccc(CN(C)C[C@@H]2OCCCC[C@H](C)Oc3ccc(NC(=O)Nc4cccc5ccccc45)cc3C(=O)N([C@@H](C)CO)C[C@H]2C)cc1	active
CC(=O)O[C@H]1C=C[C@@H](O)C1	inactive
C[C@@H]1CN([C@@H](C)CO)C(=O)Cc2cc(NC(=O)Nc3ccc(C(F)(F)F)cc3)ccc2O[C@H]1CN(C)CC1CCCCC1	active
COc1ccc(S(=O)(=O)Nc2ccc3c(c2)CC(=O)N([C@H](C)CO)C[C@H](C)[C@@H](CN(C)Cc2ccc(-c4ccccc4)cc2)O3)cc1	inactive
C[C@@H]1CCCCO[C@H](CN(C)Cc2ccccc2)[C@H](C)CN([C@H](C)CO)C(=O)c2cc(NC(=O)CCC(F)(F)F)ccc2O1	inactive
C[C@@H]1CN([C@@H](C)CO)C(=O)c2cc(NS(=O)(=O)c3ccc(Cl)cc3)ccc2O[C@@H](C)CCCCO[C@H]1CN(C)CC1CCCCC1	inactive
C[C@H](CO)N1C[C@H](C)[C@@H](CN(C)S(=O)(=O)c2cccs2)OCCCC[C@H](C)Oc2ccc(NC(=O)Nc3ccc4c(c3)OCO4)cc2C1=O	active
C=CC(=O)N1CC[C@@H](Oc2nc(Nc3ccc(N4CCC(N5CCN(C)CC5)CC4)cc3)c(C(N)=O)nc2CC)C1	active
Cc1cc(C(=O)Nc2cccc3c2O[C@H](CN(C)S(=O)(=O)c2ccc(F)cc2)[C@H](C)CN([C@H](C)CO)C3=O)n(C)n1	inactive
COCC#Cc1cnc2c(c1)C(=O)N([C@H](C)CO)C[C@H](C)[C@@H](CN(C)C(=O)Nc1ccccc1OC)O2	inactive
O=C(Nc1ccc(Cl)cc1)Nc1ccc(Cl)c(Cl)c1	active

SMILES	cytotoxicity call
Nc1cccc(-n2cc(CCC(=O)NO)nn2)c1	inactive
CC(C)(N)c1cn(C2CCN(C(=O)C3CCC(C(C)(C)C)CC3)CC2)nn1 (stereo not given)	inactive
C[C@@H]1CCCCO[C@@H](CN(C)C(=O)c2ccccc2)[C@@H](C)CN([C@H](C)CO)C(=O)c2cc(NC(=O)Nc3ccc(C(F)(F)F)cc3)ccc2O1	inactive
C[C@H]1CN([C@@H](C)CO)C(=O)Cc2cc(NC(=O)Nc3cccc4ccccc34)ccc2O[C@@H]1CN(C)Cc1ccc(C(=O)O)cc1	inactive
COc1ccc(S(=O)(=O)N(C)C[C@@H]2OCCCC[C@H](C)Oc3ccc(NS(=O)(=O)c4ccc(Cl)cc4)cc3C(=O)N([C@H](C)CO)C[C@@H]2C)cc1	inactive
COCCNC(=O)C[C@H]1CC[C@H]2[C@@H](COc3ccc(NC(=O)Nc4cccc(F)c4)cc3C(=O)N2C)O1	inactive
COc1ccc(NC(=O)N(C)C[C@H]2Oc3c(NS(C)(=O)=O)cccc3C(=O)N([C@H](C)CO)C[C@@H]2C)cc1	inactive
C[C@H]1CN([C@@H](C)CO)C(=O)c2cccc(NC(=O)Nc3ccccc3)c2O[C@H]1CN(C)Cc1ccc(C(F)(F)F)cc1	inactive
COc1ccc(CN(C)C[C@@H]2Oc3ccc(NS(=O)(=O)c4cn(C)cn4)cc3C(=O)N([C@@H](C)CO)C[C@H]2C)cc1	inactive
C[C@@H](O)C#Cc1ccc2c(c1)O[C@H](CN(C)C(=O)C1CCCCC1)[C@@H](C)CN([C@@H](C)CO)S2(=O)=O	inactive
C[C@@H]1CCCCO[C@@H](CN(C)C(=O)CCC(F)(F)F)[C@H](C)CN([C@H](C)CO)C(=O)c2cc(NC(=O)c3ccccc3)ccc2O1	inactive
COc1ccccc1C#Cc1cnc2c(c1)C(=O)N([C@@H](C)CO)C[C@@H](C)[C@@H](CN(C)S(=O)(=O)c1cn(C)cn1)O2	inactive
C[C@@H]1CN([C@@H](C)CO)C(=O)c2cc(NC(=O)Nc3ccc(C(F)(F)F)cc3)ccc2O[C@@H](C)CCCCO[C@H]1CN(C)Cc1ccccc1	active
C[C@@H]1CCCCO[C@@H](CN(C)CC2CCCCC2)[C@H](C)CN([C@H](C)CO)C(=O)c2cc(NC(=O)Nc3ccc(F)cc3)ccc2O1	inactive
C[C@H]1CN([C@@H](C)CO)C(=O)Cc2cc(NC(=O)Nc3ccc(F)cc3)ccc2O[C@H]1CN(C)Cc1ccc(Cl)c(Cl)c1	active
C=CCC[C@@H](Cc1ccc(F)cc1)C(=O)OC[C@@H](NC(=O)[C@H](CC=C)CC(=O)N(CCO)Cc1ccccc1)c1ccccc1	inactive
C[C@H](CO)N1C[C@H](C)[C@@H](CN(C)C(=O)Nc2cccc3ccccc23)OCCCC[C@H](C)Oc2ccc(NC(=O)Nc3cccc4ccccc34)cc2C1=O	inactive
C[C@H](CO)N1C[C@H](C)[C@@H](CN(C)CC2CCCCC2)OCCCC[C@H](C)Oc2ccc(NC(=O)Nc3ccc4c(c3)OCO4)cc2C1=O	inactive
COCC#Cc1ccc2c(c1)O[C@H](CN(C)S(=O)(=O)c1ccc(OC)cc1)[C@H](C)CN([C@@H](C)CO)S2(=O)=O	inactive
C[C@@H]1CN([C@@H](C)CO)C(=O)c2cc(NC(=O)Nc3ccccc3)ccc2O[C@H]1CN(C)Cc1ccc(Oc2ccccc2)cc1	inactive

SMILES	cytotoxicity call
COc1ccc(NC(=O)Nc2cccc3c2O[C@@H](CN(C)Cc2ccc(Oc4ccccc4)cc2)[C@H](C)CN([C@@H](C)CO)C3=O)cc1	inactive
C[C@H]1CCCCO[C@H](CN(C)Cc2ccc3c(c2)OCO3)[C@@H](C)CN([C@@H](C)CO)C(=O)c2cc(NC(=O)Nc3cccc4ccccc34)ccc2O1	inactive
C[C@H](CO)N1C[C@H](C)[C@H](CN(C)C(=O)Nc2ccccc2)Oc2c(NC(=O)Nc3cccc4ccccc34)cccc2C1=O	inactive
CC(C)(C)[S@@](=O)N1Cc2cc(C(=O)N[C@H]3CCN(Cc4ccccc4)C3)nc(-c3cccc(-c4ccncc4)c3)c2[C@H]1CCO	inactive
C[C@@H]1CN([C@@H](C)CO)C(=O)c2cc(NC(=O)Nc3ccc(C(F)(F)F)cc3)ccc2O[C@@H]1CN(C)C(=O)Nc1ccccc1	active
CCc1ccc(/C=C2\SC(=O)N(CCCCCCNC(=O)c3ccc(Nc4ccc([N+](=O)[O-])c5nonc45)cc3)C2=O)cc1	inactive
Cc1ccc(S(=O)(=O)N(C)C[C@@H]2Oc3ccc(NC(=O)Nc4ccc(C(F)(F)F)cc4)cc3CC(=O)N([C@@H](C)CO)C[C@H]2C)cc1	active
C[C@H]1CCCCO[C@H](CN(C)C(=O)Nc2ccc(C(F)(F)F)cc2)[C@@H](C)CN([C@@H](C)CO)C(=O)c2cc(NC(=O)Nc3ccc(C(F)(F)F)cc3)ccc2O1	inactive
CC(/C=C/C(=O)NO)=C\c1ccccc1OC[C@@H]1[C@H]2C[C@H]3c4[nH]c5ccccc5c4CCN3C[C@@H]2CC[C@@H]1O	inactive
CN1C(=O)c2cc(NC(=O)Cc3cccs3)ccc2OC[C@@H]2O[C@H](CC(=O)NCCCN3CCOCC3)CC[C@H]21	inactive
CO[C@@H]1[C@@H](OC(=O)c2ccc(C)[nH]2)[C@@H](O)[C@@H](Oc2ccc3c(c2C)OC(=O)[C@H](NC(=O)c2[nH]cc(CC(=O)Nc4cc5ccc(O[C@@H]6OC(C)(C)[C@H](OC)[C@@H](OC(=O)c7ccc(C)[nH]7)[C@H]6O)c(C)c5oc4=O)c2C)C3)CC1(C)C	active
C[C@@H]1CN([C@H](C)CO)C(=O)Cc2cc(NC(=O)CCCCCC(=O)Nc3ccccc3N)ccc2O[C@H]1CN(C)CC1CCCCC1	inactive
C[C@@H]1CN([C@H](C)CO)C(=O)c2cc(NC(=O)Cc3cn(C)c4ccccc34)ccc2O[C@@H]1CN(C)Cc1ccc(Cl)c(Cl)c1	active
C[C@@H]1CN([C@H](C)CO)C(=O)c2c(c3ccccc3n2C)-c2ccccc2CO[C@H]1CN(C)S(=O)(=O)c1ccc(C(F)(F)F)cc1	active
C[C@@H]1CN([C@@H](C)CO)C(=O)c2cc(NC(=O)Nc3ccccc3)ccc2O[C@@H](C)CCCCO[C@@H]1CN(C)C(=O)Cc1ccccc1	inactive
C[C@@H]1O[C@H]2Oc3c(-c4ccc(O)cc4)oc4cc(O)c(c(O)c4c3=O)-c3cc(ccc3O)/C=C\C(=O)OC[C@H]3O[C@@H](O[C@H]([C@H]1O)[C@H]2O)[C@H](O)[C@@H](O)[C@@H]3O	inactive
C[C@H](CO)N1C[C@H](C)[C@@H](CN(C)Cc2ccc(-c3ccccc3)cc2)Oc2c(NC(=O)Nc3ccc(F)cc3)cccc2C1=O	inactive
C[C@H](CO)N1C[C@H](C)[C@H](CN(C)Cc2ccncc2)OCCCC[C@H](C)Oc2ccc(NC(=O)c3ccccc3)cc2C1=O	inactive
Cc1ccc(S(=O)(=O)N(C)C[C@@H]2Oc3ncc(C#CC4(O)CCCC4)cc3C(=O)N([C@@H](C)CO)C[C@@H]2C)cc1	inactive
O=C(CN1CCOCC1)NCC[C@H]1CC[C@@H](NC(=O)Nc2ccccc2)[C@H](CO)O1	inactive
